Results from PubChem BioAssay AID1159580 (chemical genetic matrix, 2015).
The whole screen tested about 5,500 compounds, of which about 2,000 (36%) were called active. Not shown: some 18% with an inconclusive outcome. Rule as the data show it: active = normalized growth mostly below about 0.91 (no sharp cut-off); inconclusive = no clear call, values can overlap the other calls; inactive = mostly above about 0.92. This is one part of the list.

Experiment: chemical genetic growth profiling, strain panel (AID 1159580);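 also: tested at 20 µM; growth read once vehicle control cultures reached saturation at 30 °C; 1 = growth at the plate median or of vehicle wells; lower values mean less growth of the strain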
Conditions: S. cerevisiae deletion strains, growth OD

Measured: normalized growth

NC(=S)N/N=C1/CCCc2ccccc21
inactive: locus YAR019C, strain CDC15, hits give low values 0.923 | locus YBL105C, strain PKC1, hits give low values 0.944 | locus YBR135W, strain CKS1, hits give low values 0.939 | locus YBR136W, strain MEC1, hits give low values 0.909 | locus YBR160W, strain CDC28, hits give low values 0.905 | locus YDL017W, strain CDC7, hits give low values 0.921 | locus YDL028C, strain MPS1, hits give low values 0.924 | locus YDL101C, strain DUN1, hits give low values 0.921 | locus YDL108W, strain KIN28, hits give low values 0.906 | locus YDL214C, strain PRR2, hits give low values 0.805 | locus YDR054C, strain cdc34, hits give low values 0.885 | locus YDR477W, strain SNF1, hits give low values 0.748 | locus YER123W, strain YCK3, hits give low values 0.891 | locus YER133W, strain GLC7, hits give low values 0.802 | locus YFL009W, strain cdc4, hits give low values 0.92 | locus YFL029C, strain CAK1, hits give low values 0.921 | locus YFR003C, strain YPI1, hits give low values 0.913 | locus YFR019W, strain FAB1, hits give low values 0.925 | locus YGR040W, strain KSS1, hits give low values 0.805 | locus YGR052W, strain FMP48, hits give low values 0.746 | locus YGR092W, strain DBF2, hits give low values 0.814 | locus YHR079C, strain IRE1, hits give low values 0.954 | locus YHR082C, strain KSP1, hits give low values 0.935 | locus YHR205W, strain SCH9, hits give low values 0.993 | locus YIL147C, strain SLN1, hits give low values 0.91 | locus YJL095W, strain BCK1, hits give low values 0.934 | locus YJL128C, strain PBS2, hits give low values 0.966 | locus YJL157C, strain FAR1, hits give low values 0.749 | locus YJR066W, strain TOR1 (second series), hits give low values 0.824 | locus YJR066W, strain TOR1, hits give low values 0.765 | locus YKL067W, strain YNK1, hits give low values 0.796 | locus YKL101W, strain HSL1, hits give low values 0.822 | locus YKL193C, strain SDS22, hits give low values 0.922 | locus YLR113W, strain HOG1, hits give low values 1 | locus YLR133W, strain CKI1, hits give low values 0.796 | locus YML070W, strain DAK1, hits give low values 0.914 | locus YMR001C, strain CDC5, hits give low values 0.939 | locus YMR205C, strain PFK2 (second series), hits give low values 0.759 | locus YNL006W, strain LST8, hits give low values 0.978 | locus YNL020C, strain ARK1, hits give low values 0.802 | locus YNL161W, strain CBK1, hits give low values 0.955 | locus YNL183C, strain NPR1, hits give low values 0.735 | locus YNL222W, strain SSU72, hits give low values 0.956 | locus YNL307C, strain MCK1 (second series), hits give low values 0.695 | locus YOL078W, strain AVO1, hits give low values 0.925 | locus YOL136C, strain PFK27, hits give low values 0.922 | locus YOR061W, strain CKA2, hits give low values 0.902 | locus YOR231W, strain MKK1, hits give low values 0.912 | locus YOR329C, strain SCD5, hits give low values 0.965 | locus YPL031C, strain PHO85, hits give low values 0.788 | locus YPL153C, strain RAD53, hits give low values 0.837 | locus YPL204W, strain HRR25, hits give low values 0.872 | locus YPL209C, strain IPL1, hits give low values 0.934 | locus YPL256C, strain CLN2, hits give low values 0.999 | locus YPR025C, strain CCL1, hits give low values 0.937 | locus YPR106W, strain ISR1, hits give low values 0.913 | locus YPR111W, strain DBF20, hits give low values 0.874 | strain NNK1, hits give low values 0.908 | strain TSCII, hits give low values 0.93
active: locus YDR052C, strain DBF4, hits give low values 0.884 | locus YDR226W, strain ADK1, hits give low values 0.866 | locus YFR028C, strain CDC14, hits give low values 0.834 | locus YHR030C, strain SLT2, hits give low values 0.805 | locus YJR016C, strain ILV3, hits give low values 0.896 | locus YKL048C, strain ELM1, hits give low values 0.781 | locus YKL203C, strain TOR2, hits give low values 0.589 | locus YLR403W, strain SFP1, hits give low values 0.659 | locus YNL207W, strain RIO2, hits give low values 0.858 | locus YOR119C, strain RIO1, hits give low values 0.573
